Screening results as filed in PubChem.
Most compounds without a hit are left out; they make up all but 3.7% or so of the library.
FMDV antiviral: High Throughput Screening for Foot and Mouth Disease Virus Antivirals; FMDV antiviral cell-based qHTS; AID 1159524, 2015; hit rate 1.2% among 410,000; Potency, µM (top dose mostly 57.9 µM), usual class: inhibitors; calls by dose curve; tested in HEK293T cells; also: read-out not given here; nearly all actives have a fitted effect of over 45% in size
Sm TGR block: qHTS Assay for the Inhibitors of Schistosoma Mansoni Peroxiredoxins | Schistosoma mansoni thioredoxin glutathione reductase (TGR), Q962Y6 | purified TGR, DTNB reduction, TNB absorbance 405 nm | Potency, µM (titrated, usually from 114 µM), most hits filed as inhibitors | hit rate 3% among 360,000; also: nearly all actives have a fitted effect of over 60% in size
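Kinetic colorimetric format: TGR-catalysed, NADPH-driven DTNB reduction monitored via TNB absorbance. Enzyme dispensed at 20 nM; compound exposure 15 min at room temperature before reaction start.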
RE007 growth inh: qHTS Assay for Inhibitors of the HIV-1 protein Vpr; hit rate 0.21% among 360,000; S. pombe RE007 Vpr strain, BacTiter-Glo ATP luminescence, 24 h; Potency, µM (doses to about 92.2 µM), actives largely listed as inhibitors; AID 651644, 2012; active = well fitted falling curve with a large enough effect; inconclusive = small, poorly fitted or top-dose-only effect; inactive = no such curve, though single readings can be large or run the other way; also: nearly all actives have a fitted effect of over 50% in size
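Fission yeast strain RE007, carrying one chromosomally integrated HIV-1 vpr copy, was seeded at OD 0.01 in PMG+AL medium with 23 nL pinned compound. After 24 h at 30 °C and 99% humidity, viability was read by BacTiter-Glo luminescence.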
TbPYK inhibitor: qHTS of Trypanosoma Brucei Inhibitors. Potency, µM (highest dose often 76.8 µM), usual class: inhibitors. TbPYK enzyme, Kinase-Glo Plus ATP luminescence, 45 min. AID 624173, 2012. hit rate 0.12% among 410,000. pyruvate kinase (Trypanosoma brucei), Q57TT1; also: nearly all actives have a fitted effect of over 50% in size
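In this concentration-response screen, enzyme-free wells defined baseline while DMSO plates tracked drift. Each reaction combined TbPYK, substrate, compound and 130 uM ADP for 45 min at room temperature. Kinase-Glo Plus luminescence gave the signal.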
Each line names hits and unclear results; the compound was inactive in the other large screens. Unless noted, calls follow the shape of the dose curve; as a rule, active = well fitted curve in the direction sought with a large enough effect; inconclusive = small, poorly fitted or top-dose-only effect, or another doubt; inactive = no such curve, though single readings can be large; an effect the other way counts as inactive or inconclusive.

C/C=C1/C[N+]2(C)CCC34C(=C(C=O)[C@H]1C[C@@H]32)Nc1ccccc14 (some centres undefined)	Sm TGR block 28µM
COc1ccc(-c2c(C#Cc3ccsc3)c3ccccc3n2C)cc1	Sm TGR block 20µM
COc1ccc(C2=CC3=C(Br)C(=O)C(C)(O)C(=O)C3=CO2)cc1 (centres undefined)	Sm TGR block 8.91µM, RE007 growth inh inconclusive
CCCCc1c(-c2ccccc2Br)ncn1CCc1ccccc1OC	FMDV antiviral inconclusive (no result: Sm TGR block)
O=C(O)CCCn1c(=S)[nH]c2c(sc3ccc([N+](=O)[O-])cc32)c1=O	TbPYK inhibitor 20µM
O=C(CCCn1c(=O)c2cccn2c2cccnc21)NCc1ccccc1Br	none (no result: RE007 growth inh)
COc1ccc(-c2cc(C)cc3c2OC(CNC(=O)c2cc(C(C)C)on2)C3)nn1 (centres undefined)	none (no result: Sm TGR block, RE007 growth inh, TbPYK inhibitor)
CC1(c2ccccc2)OC(C(=O)O)=CC1=O (centres undefined)	none (no result: Sm TGR block, RE007 growth inh, TbPYK inhibitor)
Cc1ccc(/C=N/n2c(-c3ccccn3)n[nH]c2=S)o1	Sm TGR block 45µM, TbPYK inhibitor inconclusive
CCOC(=O)C1CCN(Cc2ccc(OC)c(OCc3ccccc3)c2)CC1	none
CCSc1nnc2n1C(C)(C)Cc1ccccc1-2	none (no result: RE007 growth inh)
CCOc1ccc(Nc2c(S(=O)(=O)c3ccc(Cl)cc3)cnc3ccc(OC)cc23)cc1	none (no result: RE007 growth inh)
CC(C)C1Oc2ccccc2N(CC(=O)N(Cc2ccncc2)Cc2ccco2)C1=O (centres undefined)	Sm TGR block 32µM
CCc1ccc(CNC(=O)c2cnc3c(C)cccn3c2=O)cc1	none (no result: RE007 growth inh)
CCOc1cc(/C=C\[N+](=O)[O-])ccc1OCC(=O)Nc1ccccc1C	FMDV antiviral 25µM (no result: RE007 growth inh)
CCOC(=O)C1CCN(Cc2cc(C(C)(C)C)c(O)c(C(C)(C)C)c2)CC1	Sm TGR block 11µM
O=C(CCNc1ccccc1)c1cccc([N+](=O)[O-])c1	Sm TGR block 0.447µM, RE007 growth inh 11.2µM
COc1cccc(S(=O)(=O)NCc2ccc(C(=O)NCc3ccco3)cc2)c1	Sm TGR block 28µM
CCc1c(C)n([O-])c2c([n+]1=O)CCC2	none
CCOC(=O)c1c(NC(=O)COc2ccc(Cl)cc2C)sc(C(C)=O)c1C	none (no result: RE007 growth inh)
CC(=O)C1=NOC2C(=O)N(c3ccc(Cl)cc3)C(=O)C12 (centres undefined)	Sm TGR block 3.55µM
[N-]=[N+]=NC(c1ccccc1)C(NC(=O)c1cc(C(F)(F)F)cc(C(F)(F)F)c1)c1ccccc1 (centres undefined)	FMDV antiviral 25µM (no result: Sm TGR block)
COC(=O)C1CCN(Cc2ccc3c(c2)CN(C(=O)c2ncc(C)[nH]2)CCO3)CC1	none (no result: Sm TGR block, RE007 growth inh, TbPYK inhibitor)
CCOC(=O)CNC(=O)CN1C(=O)CC(c2ccco2)Sc2ccccc21 (centres undefined)	none
FC(F)(F)c1ccc(C2Nc3cccc4cccc(c34)N2)cc1	Sm TGR block 20µM
Cn1c(=O)n(CCc2ccccc2)c(=O)c2c1nc1n2CCCN1CCc1ccccc1	FMDV antiviral inconclusive
Cn1c(=O)c(C(=O)CCl)c(N)n(Cc2ccccc2)c1=O	FMDV antiviral inconclusive, Sm TGR block 7.08µM
Cc1cc(S(=O)(=O)N2CCCC2)ccc1OCC(=O)NCc1ccco1	Sm TGR block 39.8µM (no result: FMDV antiviral)
CCOC(=O)/C=C/C(=O)OCC(=O)Nc1ccc([N+](=O)[O-])cc1	Sm TGR block 3.98µM
Cc1noc(C)c1-c1nc(NCc2cccs2)c2ccccc2n1	none (no result: Sm TGR block, RE007 growth inh, TbPYK inhibitor)
CC1(C)CC(=O)c2cc(C(=O)NC3CCSC3=O)c(=O)n(-c3ccccc3)c2C1 (centres undefined)	none
Cn1ncc2c(N3CCC(Cc4ccccc4)CC3)ncnc21	FMDV antiviral 20µM (no result: Sm TGR block)
COc1ccc(N2CCN(C(=O)c3c(C)oc4ncn(CC(C)C)c(=O)c34)CC2)cc1	none (no result: RE007 growth inh)
O=C(Cc1cccs1)NCCSc1c(-c2ccc(Cl)cc2)[nH]c2ccccc12	FMDV antiviral 22µM
Cc1ccc(C)c(N2CCN(C(=O)c3ccc4nc(-c5ccco5)c(-c5ccco5)nc4c3)CC2)c1	Sm TGR block 6.3µM
Cc1cccc(NC(=O)c2ccc(F)c(S(=O)(=O)NCc3ccco3)c2)c1	Sm TGR block 28µM
O=C1CCCN1CCCNC(=S)Nc1ccccc1	Sm TGR block inconclusive
O=C(NCc1ccco1)c1ccc(S(=O)(=O)c2cccc(S(=O)(=O)N3CCOCC3)c2)cc1	Sm TGR block 50.1µM
CCC(C)N1C(=O)/C(=C/c2ccc3c(c2)CCN3CCCCl)C(=O)NC1=S (centres undefined)	FMDV antiviral 31.6µM, Sm TGR block inconclusive, TbPYK inhibitor inconclusive
NC(=O)NC(=O)COC(=O)/C=C/c1cccc(Br)c1	none
Fc1ccc(CNCCc2ccc3c(c2)OCO3)cc1	none
O=C(Nc1nc2ccccc2[nH]1)c1cc(F)cc(F)c1	none
CCOC(=O)C1CCCN(Cc2cc(Br)c(OC)cc2OC)C1 (centres undefined)	none
Cc1ccc(CNC(=O)c2ccc(CS(=O)(=O)Cc3ccc(C)cc3)o2)cc1	none (no result: RE007 growth inh)
COc1cccc(/C=N/n2c(N)c(S(=O)(=O)c3cccs3)c3nc4ccccc4nc32)c1	none (no result: TbPYK inhibitor)
O=C(CSc1ccc(C(F)(F)F)cn1)Nc1ccccc1	none
O=C(Nc1cccc(C(F)(F)F)c1)c1cc(CN2CCOCC2)on1	none (no result: RE007 growth inh)
O=C(CSc1ccc2nnc(-c3ccccn3)n2n1)NCc1ccco1	Sm TGR block 39.8µM
Cn1ncc(C(=O)N2CCN(c3ccccc3)CC2)c1C1CCN(C(=O)OC(C)(C)C)CC1	none (no result: RE007 growth inh)
CCCCc1cc2c(=O)c(C(=O)OC)c[nH]c2cc1OCc1ccccc1	none (no result: FMDV antiviral, Sm TGR block, RE007 growth inh)
Cc1nn(C(=O)COc2ccccc2)c(C)c1Sc1ccccc1	none (no result: RE007 growth inh)
CCOc1ccc(-n2c(=O)c3sc4ccccc4c3n(Cc3ccc(F)cc3)c2=O)cc1	none (no result: RE007 growth inh)
Cc1cccc(-c2nc(Cn3c(SCc4cc(C)ccc4C)nc4ccncc43)c(C)o2)c1	FMDV antiviral inconclusive, Sm TGR block 79µM (no result: RE007 growth inh)
C#CCOc1ccc(Br)cc1C(c1c(C)[nH][nH]c1=O)c1c(C)[nH][nH]c1=O	Sm TGR block 44.7µM
CCC(C(=O)NCc1ccco1)N(C(=O)CNS(=O)(=O)c1ccccc1)C1CCCCC1 (centres undefined)	Sm TGR block 45µM (no result: FMDV antiviral)
Cc1ccc(-c2onc(C)c2C)cc1S(=O)(=O)Nc1cccc(Cl)c1C	none (no result: RE007 growth inh)
CCS(=O)(=O)C1=NN2C(=N)/C(=C\c3ccc(OC(=O)c4ccco4)cc3)C(=O)N=C2S1	Sm TGR block 35.5µM
CN(C)c1ccc(C=C(C#N)C#N)cc1	none
Clc1ccc(CCNCc2ccncc2)c(Cl)c1	Sm TGR block 28.2µM
O=C(N[C@@H](Cc1ccc(O)cc1)C(=O)O)c1cccnc1	Sm TGR block 50µM
COc1cc(OC)cc(-c2c(C#Cc3ccsc3)c3cc(-c4ccc(OC)c(OC)c4)ccc3n2C)c1	none (no result: Sm TGR block)
